Each structure is given as a SMILES string. “And” between values parts separate entries of the source, which are not always exact repeats. Equal entries are not always repeated. Inconclusive results are not listed. Unmarked numbers belong to inactive results. The source made the active and inactive calls. Calls follow the shape of the dose curve; as a rule, active = well fitted cell-killing curve with a large enough effect; inconclusive = small, poorly fitted or top-dose-only effect; inactive = flat fitted curve, though single readings scatter.

A short description of the assay: Cell Viability - Renal Proximal Tubule (AID 545).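 Also: 0% = DMSO only and -100% = 100 µM tamoxifen; nearly all actives have a fitted effect of over 40% in size.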 The settings on record: renal proximal tubule cells viability, primary cells of rat origin; at 91.7 µM (top of the series). The source says:
NIH Chemical Genomics Center [NCGC]
NIH Molecular Libraries Screening Centers Network [MLSCN]
National Institutes of Environmental Health Sciences [NIEHS]
National Toxicology Program [NTP]
We have developed a 1536-well cell-based assay for quantitative high throughput screening (qHTS) against a number of cell lines to determine in vitro cytotoxicity of small molecules. This particular assay uses the renal proximal tubule cells which are derived from normal kidney cells freshly isolated from rat.
NCGC Assay Protocol Summary:
The CellTiter-Glo luminescent cell viability assay (Promega) is a homogeneous method to measure the number of viable cells in culture. The end point readout of this assay is based on quantitation of intracellular ATP, an indicator of metabolic activity, using the luciferase reaction. Luciferase catalyzes the oxidation of beetle Luciferin to oxyluciferin and light in the presence of ATP. The luminescent signal is proportional to amount of ATP present.
Using the CellTiter-Glo luminescent cell viability assay, the amount of cellular ATP was measured in the renal proximal tubule cells with complete culture medium following compound treatment for 40 hours. The assay was performed in opaque white Kalypsys 1536-well plates. In the screen, tamoxifen and doxorubicin were used as positive controls. Library compounds were measured for their ability to cause acute toxicity in the cell line, as reflected by a decrease in intracellular ATP levels, in a concentration-dependent manner. […] AC50 values were determined from concentration-response data modeled with the standard Hill equation.
qHTS protocol for CellTiter Glo renal proximal tubule cell assay
[Step] [Parameter] [Value] [Description]
1. Reagent; 5 uL; 1000 renal proximal tubule cells/well
2. Time; 5 hr; 37 °C incubation
4. Controls; 23 nL; Tamoxifen 0.34 uM to 100 uM & Doxorubicin 0.02 nM to 100 uM
5. Time; 40 hr; 37 °C incubation
6. Reagent; 5 uL; CellTiter Glo reagent
7. Time; 20 min; Room Temperature
8. Detection; Luminescence; Viewlux plate reader
Keywords: cell viability, cytotoxicity, renal proximal tubule cells, luminescence, NTPHTS, NTPHTS_NCGC, NIEHS, EPA, DSSTox, MLSMR, MLSCN, NIH Roadmap, qHTS, NCGC
For the compound `OB(O)O`, the activity change, negative = cytotoxicity was -6.9%. As for `[O-][N+](=Nc1ccccc1)c1ccccc1`, the figure is -0.723%; as for `CC1=CC(=O)NS(=O)(=O)O1`, -8.28%. In the case of `Oc1ccc(/C=C/c2cc(O)cc(O)c2)cc1`, the activity change, negative = cytotoxicity was -14.2%.

On to `O=P(O)(O)O`, for which the activity change, negative = cytotoxicity is -7.24%. For `ClC(Cl)Cl`, the activity change, negative = cytotoxicity was -11.2%.

In the case of `Nc1nccs1`, the activity change, negative = cytotoxicity is 6.3%.

As to `Nc1ccc(N=Nc2ccccc2)c(N)n1`, the activity change, negative = cytotoxicity was -20%. As for `C=C1C(CCl)(CCl)C2(Cl)C(Cl)C(Cl)C1(Cl)C2(Cl)Cl` (stereo unspecified), the figure is -88.3% (active); as for `OCl`, 2.44%. In the case of `Oc1cccc(O)c1O` it was -27.7%; in that of `Cc1ccc(S(=O)(=O)O)cc1C`, -15.2%. On to `OCc1ccccc1`, for which the activity change, negative = cytotoxicity is -2.17%. In the case of `CC[C@H]1OC(=O)[C@H](C)[C@@H](O[C@H]2C[C@@](C)(OC)[C@@H](O)[C@H](C)O2)[C@H](C)[C@@H](O[C@@H]2O[C@H](C)C[C@H](N(C)C)[C@H]2O)[C@](C)(O)C[C@@H](C)CN(C)[C@H](C)[C@@H](O)[C@]1(C)O` it was -18.1%; in that of `CC(C)O`, 5.6%; in that of `NC(N)=O`, -9.08%. In the case of `Cc1ncc[nH]1` it was -3.28%; in that of `CCCCC`, 5.08%. As for `c1ccc2ccccc2c1`, the figure is 1.8%; as for `CO`, 5.17%. With `CC(C)(C)CC(C)(C)c1ccc(OCCO)cc1`, the activity change, negative = cytotoxicity is -16.5%. With `OCC(O)CO`, the activity change, negative = cytotoxicity is -12.3% and -5.8%. In the case of `OC[C@H]1O[C@@H]2O[C@H]3[C@H](O)[C@@H](O)[C@@H](O[C@H]4[C@H](O)[C@@H](O)[C@@H](O[C@H]5[C@H](O)[C@@H](O)[C@@H](O[C@H]6[C@H](O)[C@@H](O)[C@@H](O[C@H]7[C@H](O)[C@@H](O)[C@@H](O[C@H]1[C@H](O)[C@H]2O)O[C@@H]7CO)O[C@@H]6CO)O[C@@H]5CO)O[C@@H]4CO)O[C@@H]3CO` it was -2.88%; in that of `C[C@H]1O[C@@H](O[C@H]2[C@@H](O)C[C@H](O[C@H]3[C@@H](O)C[C@H](O[C@H]4CC[C@@]5(C)[C@H](CC[C@@H]6[C@@H]5C[C@@H](O)[C@]5(C)[C@@H](C7=CC(=O)OC7)CC[C@]65O)C4)O[C@@H]3C)O[C@@H]2C)C[C@H](O)[C@@H]1O`, -10.1%.

Consider `NCCN`, for which the activity change, negative = cytotoxicity is 7.8%. In the case of `CC/C=C\C/C=C\C/C=C\CCCCCCCC(=O)O` it was -15.2%.

On to `CCCCO`, for which the activity change, negative = cytotoxicity was -5.24% and 3.29%. As for `C/C=C/C=C/C(=O)O`, the figure is -2.27%; as for `C[C@H](CCC(=O)O)[C@H]1CC[C@H]2[C@@H]3[C@H](O)C[C@@H]4C[C@H](O)CC[C@]4(C)[C@H]3C[C@H](O)[C@]12C`, 5.01%. As for `O=c1n(CC2CO2)c(=O)n(CC2CO2)c(=O)n1CC1CO1` (stereo unspecified), the figure is -90% (active). As for `Nc1ncnc2c1ncn2[C@H]1CC[C@@H](CO)O1`, the figure is 2.7%; as for `CO/N=C(/C(=O)N[C@@H]1C(=O)N2C(C(=O)O)=C(COC(N)=O)CS[C@H]12)c1ccco1`, 4.36%. `C[C@H](CCC(=O)O)[C@H]1CC[C@H]2[C@@H]3CC[C@@H]4C[C@H](O)CC[C@]4(C)[C@H]3C[C@H](O)[C@]12C`: the activity change, negative = cytotoxicity was -13.4%. In the case of `CCOC(C)OCC` it was -8.55%. With `CC1=CCC2CC1C2(C)C` (stereo unspecified), the activity change, negative = cytotoxicity was 2.31%. In the case of `COC(=O)c1ccccc1O` it was -0.7%.

Source of the values: PubChem BioAssay (NCATS).
